PubChem BioAssay (Tox21)
“And” between values parts separate entries of the source, which are not always exact repeats. Equal values may be shown once. Records with an inconclusive call do not appear. The source made the active and inactive calls. Unless noted, calls come from the whole dose curve.

Key:
[1] = Nuclear factor erythroid 2-related factor 2/antioxidant responsive element (Nrf2/ARE) small molecule agonists: qHTS cell viability counter screen in human keratinocytes (AID 1919968; active = well fitted curve in the direction sought with a large enough effect in the repeat runs; an effect the other way counts as inactive or inconclusive; note: nearly all actives have a fitted effect of over 55% in size; note: potency is the fitted concentration of half-maximal effect)
Summary of the method: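 CellTiter-Fluor fluorescence, read 1 h after reagent, gave viability in the same wells as the ARE-luciferase assay. KeratinoSens cells (1,500/well) had 23 h compound exposure at 37 C/5% CO2 following 5 h plating.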

[2] = Nuclear factor erythroid 2-related factor 2/antioxidant responsive element (Nrf2/ARE) small molecule agonists: luciferase reporter gene qHTS assay in human keratinocytes (AID 1919969); note: nearly all actives have a fitted effect of over 35% in size; note: potency is the fitted concentration of half-maximal effect
[3] = biological target: Gonadotropin-releasing hormone receptor (Homo sapiens) (UniProt P30968); assay: Human gonadotropin-releasing hormone receptor (GnRHR) small molecule agonists, calcium flux assay in GnRHR-HEK293 cells (AID 1920063); note: nearly all actives have a fitted effect of over 35% in size
Summary of the method: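 Agonist mode: compounds at 15 concentrations, in triplicate, went onto calcium dye-loaded GnRHR-HEK293 cells. Intracellular calcium was then followed as 480/540 nm fluorescence at 1 s intervals over 3 min.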

[4] = biological target: KiSS-1 receptor (Homo sapiens) (UniProt Q969F8); assay: Human kisspeptin (KISS1R) small molecule agonists, calcium flux assay in KISS1R-HEK293 cells (AID 1920064; active = well fitted curve in the direction sought with a large enough effect in the repeat runs; an effect the other way counts as inactive or inconclusive)
Summary of the method: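 Agonist mode: intracellular calcium rise tracked at 1 s intervals over 3 min (480/540 nm) immediately after compound addition to dye-loaded KISS1R-HEK293 stable cells. Each compound tested at 15 concentrations in triplicate.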

[5] = G protein-coupled receptor (GPCR) small molecule agonists, calcium flux assay: HEK293 wild type cell line counter screen (AID 1920065)
Summary of the method: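 Calcium flux counter screen: compound added in agonist mode at 15 concentrations in triplicate to dye-loaded parental HEK293 cells. Fluorescence (480/540) read kinetically for 3 min; ATP served as positive control.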

[6] = p53 small molecule agonists, cell-based qHTS assay with human liver microsomes (AID 1963577);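 note: p53 response element beta-lactamase reporter cells with liver microsomes plus NADPH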
Summary of the method: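 In this qHTS, p53 response-element beta-lactamase cells receive test compound together with a microsome/NADPH activating system (0.5 mg/mL final each) and are incubated 16 h at 37 C before LiveBLAzer fluorescence detection.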

[7] = p53 small molecule agonists, cell-based qHTS assay with rat liver microsomes (AID 1963578)
Summary of the method: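 Agonist mode in p53RE-bla reporter cells, with compounds co-incubated 16 h at 37 C alongside 0.5 mg/mL rat liver microsomes and 0.5 mg/mL NADPH (final), followed by a 2 h LiveBLAzer detection step.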

[8] = p53 small molecule agonists, cell-based qHTS assay with human liver microsomes: qHTS cell viability counter screen (AID 1963579); note: nearly all actives have a fitted effect of over 45% in size; note: potency is the fitted concentration of half-maximal effect
Summary of the method: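 Metabolically activated exposure: compounds, human liver microsomes and NADPH (0.5 mg/mL final apiece) were added to p53RE-bla cells seeded 5 h earlier, left 16 h at 37 C, and then assessed for viability by CellTiter-Glo luminescence.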

[9] = p53 small molecule agonists, cell-based qHTS assay with rat liver microsomes: qHTS cell viability counter screen (AID 1963580); note: nearly all actives have a fitted effect of over 45% in size
Summary of the method: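 After the beta-lactamase ratio was read, CellTiter-Glo was added to the same wells and luminescence measured at 30 min; cells had been treated 16 h at 37 C with compounds, rat liver microsomes and NADPH (0.5 mg/mL final each).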

[10] = p53 small molecule agonists, cell-based qHTS assay (AID 1963582; active = well fitted activation curve with a large enough effect in the signal ratio in the repeat runs, not every such curve was filed as active; the % refers to the signal ratio)
Summary of the method: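 Read-out is beta-lactamase FRET fluorescence after 2 h at room temperature with LiveBLAzer B/G substrate. p53 response element-bla cells were treated 16 h at 37 C with compounds in DMSO, added 5 h after seeding.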

[11] = biological target: 5-hydroxytryptamine receptor 2A (Homo sapiens) (UniProt P28223); assay: 5-hydroxytryptamine receptor 2A (HTR2A) small molecule antagonists, cell-based qHTS assay (AID 1963586); note: nearly all actives have a fitted effect of over 45% in size; note: potency is the fitted concentration of half-maximal effect
Summary of the method: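 CHO cells stably expressing human HTR2A were plated for 18 h at 37 C, then loaded with calcium dye for 1 h. Compounds were preincubated 5 min at room temperature before DOI (4 nM solution) was added. Kinetic fluorescence was read for 3 min.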

[12] = biological target: 5-hydroxytryptamine receptor 2A (Homo sapiens) (UniProt P28223); assay: 5-hydroxytryptamine receptor 2A (HTR2A) small molecule agonists, cell-based qHTS assay (AID 1963587); note: nearly all actives have a fitted effect of over 30% in size
Summary of the method: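 CHO cells stably expressing human HTR2A, plated 18 h, loaded with calcium dye 1 h at 37 C. Agonist mode: compounds added and intracellular calcium fluorescence recorded kinetically for 2 min at 1 sec intervals.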

[13] = biological target: Muscarinic acetylcholine receptor M1 (Homo sapiens) (UniProt P11229); assay: Cholinergic receptor muscarinic 1 (CHRM1) small molecule antagonists, cell-based qHTS assay (AID 1963588); note: nearly all actives have a fitted effect of over 40% in size; note: potency is the fitted concentration of half-maximal effect
Summary of the method: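 Compounds were tested at 15 concentrations in three independent runs. Dye-loaded CHRM1-CHO cells were exposed 5 min at room temperature before stimulation by acetylcholine added at 50nM. Intracellular calcium was read kinetically on FDSS for 3 min.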

[14] = biological target: Muscarinic acetylcholine receptor M1 (Homo sapiens) (UniProt P11229); assay: Cholinergic receptor muscarinic 1 (CHRM1) small molecule agonists, cell-based qHTS assay (AID 1963589); note: nearly all actives have a fitted effect of over 35% in size
Summary of the method: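 Agonist-mode calcium-flux screen: compounds at 15 concentrations, three independent runs, were pin-transferred onto dye-loaded human CHRM1-CHO cells. Fluorescence was then recorded kinetically every second over minutes.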

[15] = cAMP Responsive Elements (CRE) small molecule agonists, cell-based qHTS assay (AID 1963590)
Summary of the method: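 Agonist mode: compound added to CRE-bla HEK 293T cells (2,000/well, 18 h after plating) for 3 h at 37 C/5% CO2. Reporter activity detected via FRET beta-lactamase substrate, 2 h room-temperature loading.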

[16] = cAMP Responsive Elements (CRE) small molecule antagonists, cell-based qHTS assay (AID 1963591; active = well fitted inhibition curve with a large enough effect in the signal ratio in the repeat runs, not every such curve was filed as active; the % refers to the signal ratio)
Summary of the method: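 Antagonist mode: compounds are added alongside the adenylyl cyclase activator NKH477 (0.25 uM final) to CRE-bla HEK293T cells for 3 h. LiveBLAzer FRET substrate, 2 h at room temperature, reports bla expression.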

[17] = biological target: D(2) dopamine receptor (Homo sapiens) (UniProt P14416); assay: Dopamine D2 receptor (DRD2) small molecule antagonists, cell-based qHTS assay (AID 1963595; active = well fitted inhibition curve with a large enough effect in the signal ratio in the repeat runs, with a control signal flat; the % refers to the signal ratio)
Summary of the method: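 HEK293 cells stably expressing DRD2 were preincubated with 0.1 mM Ro20-1724, then with compound for 10 min at room temperature. Cells were stimulated with 200 nM NKH477 plus 12 nM quinpirole for 30 min, and cAMP was read by HTRF.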

[18] = biological target: Beta-2 adrenergic receptor (Homo sapiens) (UniProt P07550); assay: Adrenergic beta2 receptor (ADRB2) small molecule antagonists, cell-based qHTS assay (AID 1963592); note: series mostly up to about 92 µM; nearly all actives have a fitted effect of over 50% in size
Summary of the method: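 Assay format: CHO-ADRB2 cells, 18-20hr seeding at 37C/5% CO2, then compound plus 1nM isoproterenol agonist mix for 0.5hr RT. Homogeneous time-resolved fluorescence cAMP detection after 1hr, expressed as 665/615 nm ratio.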

[19] = biological target: D(2) dopamine receptor (Homo sapiens) (UniProt P14416); assay: Dopamine D2 receptor (DRD2) small molecule agonists, cell-based qHTS assay (AID 1963594); note: nearly all actives have a fitted effect of over 35% in size
Summary of the method: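 HEK293 cells stably expressing human DRD2, pre-treated with PDE inhibitor Ro20-1724 (0.1 mM final) and compound 10 min at room temperature, then stimulated with NKH477 (200nM […]) for 30 min. cAMP read by HTRF (665/620 nm).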

[20] = p53 small molecule agonists, cell-based qHTS assay: qHTS cell viability counter screen (AID 1963581); note: nearly all actives have a fitted effect of over 45% in size
Summary of the method: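 Counter screen read by CellTiter-Glo luminescence (ATP content, 30 min at room temperature), run in the same wells as the beta-lactamase reporter read. HCT-116 p53RE-bla cells saw compounds for 16 h at 37 C.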
% is set by controls: 0 for no effect and ±100 for the full control effect.

KiSS-1 receptor (Homo sapiens), sequence (Q969F8 whole entry, looked up): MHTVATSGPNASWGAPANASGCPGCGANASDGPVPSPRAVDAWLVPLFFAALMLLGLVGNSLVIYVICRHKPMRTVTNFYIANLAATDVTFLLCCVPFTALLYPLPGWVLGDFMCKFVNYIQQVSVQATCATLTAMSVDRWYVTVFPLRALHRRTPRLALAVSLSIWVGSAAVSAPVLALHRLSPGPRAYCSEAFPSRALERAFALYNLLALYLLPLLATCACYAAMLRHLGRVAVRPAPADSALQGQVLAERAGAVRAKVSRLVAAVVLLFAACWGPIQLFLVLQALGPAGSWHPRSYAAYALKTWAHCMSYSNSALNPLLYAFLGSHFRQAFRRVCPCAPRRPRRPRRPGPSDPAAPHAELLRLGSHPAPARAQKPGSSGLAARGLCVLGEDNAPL
D(2) dopamine receptor (Homo sapiens), sequence (P14416 whole entry, looked up): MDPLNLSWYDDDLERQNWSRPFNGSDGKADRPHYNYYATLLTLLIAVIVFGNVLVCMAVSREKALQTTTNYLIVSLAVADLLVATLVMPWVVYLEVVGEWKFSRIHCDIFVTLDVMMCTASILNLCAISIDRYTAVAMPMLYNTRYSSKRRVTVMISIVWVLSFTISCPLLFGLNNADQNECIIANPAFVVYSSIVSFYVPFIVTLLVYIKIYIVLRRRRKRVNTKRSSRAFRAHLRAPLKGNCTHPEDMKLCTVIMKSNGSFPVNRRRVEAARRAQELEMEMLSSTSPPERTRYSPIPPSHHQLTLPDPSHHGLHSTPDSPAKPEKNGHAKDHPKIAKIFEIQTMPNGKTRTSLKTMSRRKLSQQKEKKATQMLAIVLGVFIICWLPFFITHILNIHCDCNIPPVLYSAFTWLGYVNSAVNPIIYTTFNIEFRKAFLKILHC
Beta-2 adrenergic receptor (Homo sapiens), sequence (P07550 whole entry, looked up): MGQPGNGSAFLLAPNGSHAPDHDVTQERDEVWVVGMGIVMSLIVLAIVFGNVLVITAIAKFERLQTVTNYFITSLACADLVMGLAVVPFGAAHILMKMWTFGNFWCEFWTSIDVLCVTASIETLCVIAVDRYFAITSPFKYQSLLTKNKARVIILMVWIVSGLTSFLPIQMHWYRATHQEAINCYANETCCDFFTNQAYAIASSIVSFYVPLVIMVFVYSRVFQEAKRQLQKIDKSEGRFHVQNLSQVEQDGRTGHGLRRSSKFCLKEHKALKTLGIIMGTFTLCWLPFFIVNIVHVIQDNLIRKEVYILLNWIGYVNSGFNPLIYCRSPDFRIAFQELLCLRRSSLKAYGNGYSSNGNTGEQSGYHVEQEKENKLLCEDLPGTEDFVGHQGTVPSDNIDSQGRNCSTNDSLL
Muscarinic acetylcholine receptor M1 (Homo sapiens), sequence (P11229 whole entry, looked up): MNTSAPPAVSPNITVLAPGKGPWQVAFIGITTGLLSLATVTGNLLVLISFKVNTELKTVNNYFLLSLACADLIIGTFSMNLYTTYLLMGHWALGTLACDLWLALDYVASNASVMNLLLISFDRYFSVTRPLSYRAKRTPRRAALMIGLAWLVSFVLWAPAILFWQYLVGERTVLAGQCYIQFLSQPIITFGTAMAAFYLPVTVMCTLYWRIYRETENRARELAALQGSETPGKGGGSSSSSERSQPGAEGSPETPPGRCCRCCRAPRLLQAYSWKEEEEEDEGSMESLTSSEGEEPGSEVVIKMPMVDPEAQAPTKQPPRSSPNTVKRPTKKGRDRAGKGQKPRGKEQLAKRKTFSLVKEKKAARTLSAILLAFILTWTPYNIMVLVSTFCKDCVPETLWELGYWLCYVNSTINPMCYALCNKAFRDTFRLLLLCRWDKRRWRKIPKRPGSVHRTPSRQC
5-hydroxytryptamine receptor 2A (Homo sapiens), sequence (P28223 whole entry, looked up): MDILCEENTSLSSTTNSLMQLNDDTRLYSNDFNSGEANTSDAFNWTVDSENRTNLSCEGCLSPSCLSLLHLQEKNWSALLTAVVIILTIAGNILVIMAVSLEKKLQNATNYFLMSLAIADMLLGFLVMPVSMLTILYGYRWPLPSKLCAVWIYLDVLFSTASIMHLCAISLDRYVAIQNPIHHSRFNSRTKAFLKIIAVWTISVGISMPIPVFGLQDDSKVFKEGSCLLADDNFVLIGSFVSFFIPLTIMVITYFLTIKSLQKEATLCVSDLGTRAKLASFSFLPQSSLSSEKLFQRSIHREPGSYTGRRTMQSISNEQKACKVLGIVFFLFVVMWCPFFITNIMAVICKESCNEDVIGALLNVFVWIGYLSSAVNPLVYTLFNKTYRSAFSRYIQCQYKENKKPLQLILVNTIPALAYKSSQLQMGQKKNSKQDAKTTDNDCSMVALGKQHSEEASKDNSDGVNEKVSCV
Gonadotropin-releasing hormone receptor (Homo sapiens), sequence (P30968 whole entry, looked up): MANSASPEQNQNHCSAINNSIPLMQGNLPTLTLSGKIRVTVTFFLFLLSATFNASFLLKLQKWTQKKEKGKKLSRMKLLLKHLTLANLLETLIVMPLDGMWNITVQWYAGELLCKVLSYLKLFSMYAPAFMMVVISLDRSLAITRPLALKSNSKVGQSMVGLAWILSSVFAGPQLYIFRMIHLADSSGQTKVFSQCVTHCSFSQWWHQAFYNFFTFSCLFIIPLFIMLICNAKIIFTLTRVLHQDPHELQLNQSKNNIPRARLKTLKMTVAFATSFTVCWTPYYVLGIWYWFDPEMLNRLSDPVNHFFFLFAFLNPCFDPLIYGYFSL

CO[C@@H]1[C@H](OC(=O)NC(=O)CCl)CC[C@]2(CO2)[C@H]1[C@@]1(C)O[C@@H]1CC=C(C)C
active: Potency [2] 16.7 µM
inactive: activity change, negative = cytotoxicity [1] -2.18% [at 19 µM] | activity change [3] 0.0131% [at 11.8 µM, stronger effect = higher value] | activation [4] 0.453% [at 15.8 µM] | activation [5] 2.6% [at 11.8 µM] | activation [6] -1.53% [at 13.5 µM] | activation [7] 1.99% [at 13.6 µM] | activity change, negative = cytotoxicity [8] 1.12% [at 13.5 µM] | activity change, negative = cytotoxicity [9] -0.0178% [at 13.5 µM] | activation [10] -1.88% [at 13.5 µM] | activity, negative = inhibition [11] -0.303% [at 12.7 µM] | activation [12] -4.56% [at 15.9 µM] | activity, negative = inhibition [13] 56% [at 12.6 µM] | activation [14] -0.344% [at 15.8 µM] | activation [15] -1.17% [at 19 µM] | activity change, negative = inhibition [16] -7.46% [at 18.9 µM] | activity change, negative = inhibition [17] -0.406% [at 18.9 µM]

CC(C)C1(C)N=C(c2ncccc2C(=O)O)NC1=O (stereo not drawn)
inactive: Potency [1] | Potency [2] | Potency [3] | Potency [4] | Potency [5] | Potency [6] | Potency [7] | Potency [8] | Potency [9] | Potency [10] | Potency [11] | Potency [12] | Potency [13] | Potency [14] | Potency [16] | Potency [18] | Potency [19] | Potency [17]

ClC1=C(Cl)[C@]2(Cl)[C@@H]3[C@@H](Cl)[C@H](Cl)C[C@@H]3[C@@]1(Cl)C2(Cl)Cl
inactive: Potency [1] | Potency [2] | Potency [3] | Potency [4] | Potency [5] | Potency [6] | Potency [7] | Potency [9] | Potency [20] | Potency [10] | Potency [11] | Potency [12] | Potency [13] | Potency [14] | Potency [15] | Potency [16] | Potency [18] | Potency [19] | Potency [17]

CN1CCC(N(Cc2ccccc2)c2ccccc2)CC1
inactive: Potency [1] | Potency [2] | Potency [3] | Potency [4] | Potency [5] | Potency [6] | Potency [7] | Potency [8] | Potency [10] | Potency [12] | Potency [14] | Potency [15] | Potency [16] | Potency [18] | Potency [19] | Potency [17]
active: Potency [11] 2.59 µM | Potency [13] 0.365 µM

N#CCCC#N
inactive: Potency [1] | Potency [2] | Potency [3] | Potency [4] | Potency [5] | Potency [6] | Potency [7] | Potency [8] | Potency [20] | Potency [10] | Potency [11] | Potency [13] | Potency [14] | Potency [15] | Potency [16] | Potency [18] | Potency [19] | Potency [17]

C=C(C)C#N
inactive: Potency [1] | Potency [2] | Potency [3] | Potency [4] | Potency [5] | Potency [6] | Potency [7] | Potency [9] | Potency [20] | Potency [10] | Potency [11] | Potency [12] | Potency [13] | Potency [14] | Potency [15] | Potency [16] | Potency [18] | Potency [19] | Potency [17]

CCOC(=O)c1ccccc1S(=O)(=O)NC(=O)Nc1nc(Cl)cc(OC)n1
inactive: Potency [1] | Potency [2] | Potency [3] | Potency [4] | Potency [5] | Potency [6] | Potency [7] | Potency [8] | Potency [20] | Potency [10] | Potency [11] | Potency [12] | Potency [13] | Potency [14] | Potency [15] | Potency [16] | Potency [18] | Potency [19] | Potency [17]

N#CCCO
inactive: Potency [1] | Potency [2] | Potency [3] | Potency [4] | Potency [5] | Potency [6] | Potency [7] | Potency [8] | Potency [20] | Potency [10] | Potency [11] | Potency [12] | Potency [13] | Potency [15] | Potency [16] | Potency [18] | Potency [19] | Potency [17]

CC(C)CCCCCCOC(=O)c1ccccc1C(=O)OCCCCCCC(C)C
inactive: Potency [1] | Potency [2] | Potency [3] | Potency [4] | Potency [5] | Potency [6] | Potency [7] | Potency [8] | Potency [20] | Potency [10] | Potency [11] | Potency [12] | Potency [13] | Potency [14] | Potency [15] | Potency [16] | Potency [18] | Potency [19] | Potency [17]

CC(C)Nc1ccc(Nc2ccccc2)cc1
inactive: Potency [3] | Potency [4] | Potency [5] | Potency [6] | Potency [7] | Potency [10] | Potency [12] | Potency [14] | Potency [18]
active: Potency [1] 30.5 µM | Potency [2] 9.65 µM and 24.3 µM | Potency [8] 28.8 µM and 28.9 µM | Potency [11] 11.8 µM and 16.8 µM | Potency [13] 11.9 µM

ClCc1cccnc1
inactive: Potency [1] | Potency [2] | Potency [3] | Potency [4] | Potency [5] | Potency [6] | Potency [7] | Potency [8] | Potency [20] | Potency [10] | Potency [11] | Potency [12] | Potency [13] | Potency [14] | Potency [15] | Potency [16] | Potency [18] | Potency [19] | Potency [17]

COC(=O)c1cncn1C(C)c1ccccc1 (stereo not drawn)
inactive: Potency [1] | Potency [2] | Potency [3] | Potency [4] | Potency [5] | Potency [6] | Potency [7] | Potency [8] | Potency [20] | Potency [10] | Potency [11] | Potency [12] | Potency [13] | Potency [14] | Potency [15] | Potency [18] | Potency [19] | Potency [17]

O=C1C=CC(=O)C=C1
inactive: Potency [1] | Potency [2] | Potency [3] | Potency [4] | Potency [5] | Potency [6] | Potency [7] | Potency [8] | Potency [20] | Potency [10] | Potency [11] | Potency [12] | Potency [13] | Potency [14] | Potency [15] | Potency [16] | Potency [18] | Potency [19] | Potency [17]

CC(C)(O)C(Cl)(Cl)Cl
inactive: Potency [1] | Potency [2] | Potency [3] | Potency [4] | Potency [5] | Potency [6] | Potency [7] | Potency [8] | Potency [20] | Potency [10] | Potency [11] | Potency [12] | Potency [13] | Potency [14] | Potency [15] | Potency [16] | Potency [18] | Potency [19]
